WRN inhibitor – blocks human WRN helicase. WRN helicase unwinding, fluorescent forked duplex, kinetic. Q14191. Potency, µM (doses to about 114 µM), most hits filed as inhibitors. AID 651768. 0.46% of 360,000 active; also: nearly all actives have a fitted effect of over 55% in size
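Primary qHTS, 1536-well format. 20 nM WRN + compound, 15 min RT; start with 100 nM forked fluorophore/quencher duplex, 2 mM ATP (final); kinetic read ex 525/em 598 nm.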
Tb PFK block – T. brucei PFK enzyme inhibition; AID 485367; Potency, µM (titrated, usually from 57.5 µM), most hits filed as inhibitors; 0.17% of 330,000 active; T. brucei PFK, ADP-Glo luminescence; also: nearly all actives have a fitted effect of over 60% in size
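Luminescent ADP detection (ADP-Glo, two-step: ATP depletion then ADP-to-ATP conversion for luciferase) reported PFK activity after 45 min room-temperature reaction of 1.25 nM enzyme with 0.5 mM F6P and 0.1 mM ATP at pH 8.0.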
Tb PGK inh – blocks T. brucei phosphoglycerate kinase. PGK/GAPDH coupled, Kinase-Glo luminescence, 60 min. Potency, µM (titrated, usually from 57.5 µM), most hits filed as inhibitors. 0.043% of 380,000 active; also: nearly all actives have a fitted effect of over 60% in size
Target sequence (P07378 whole entry, looked up): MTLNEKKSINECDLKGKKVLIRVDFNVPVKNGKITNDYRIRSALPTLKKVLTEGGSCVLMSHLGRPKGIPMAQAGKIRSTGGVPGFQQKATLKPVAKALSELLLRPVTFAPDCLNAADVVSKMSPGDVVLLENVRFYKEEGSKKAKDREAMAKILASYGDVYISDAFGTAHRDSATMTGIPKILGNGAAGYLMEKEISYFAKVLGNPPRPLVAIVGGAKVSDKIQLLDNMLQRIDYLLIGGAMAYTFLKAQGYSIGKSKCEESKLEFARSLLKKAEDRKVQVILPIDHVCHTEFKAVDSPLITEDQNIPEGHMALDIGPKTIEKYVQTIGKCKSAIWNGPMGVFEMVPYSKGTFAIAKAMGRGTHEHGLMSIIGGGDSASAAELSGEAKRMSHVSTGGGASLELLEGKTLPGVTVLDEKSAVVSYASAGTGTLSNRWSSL
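Luminescent ATP detection (Kinase-Glo Plus) follows a 60-minute room-temperature incubation, with wells lacking PGK as controls. Buffer: 100 mM TEA (pH 7.6), 5 mM MgCl2, 0.01% Tween-20. Coupling enzyme GAPDH (100 nM final) supplies unstable 1,3-BPG in-well.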
PI5P4Ka inh – PI5P4K alpha (human) kinase inhibition; P48426; PI5P4Kalpha enzyme, ADP-Glo luminescence, 60 min; hits give low values; max response, %; 1.2% of 330,000 active; AID 652105; active = max response of -50% or lower; inconclusive = between -30% and -50%; inactive = -30% or higher; also: value at the top dose of about 77 µM
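Reactions run in 0.038 M HEPES pH 7.4, 0.28 mM EGTA, 0.1% CHAPS and 5% DMSO, with PI5P4Kalpha, substrate, compound and 5 microM ATP final, one hour at room temperature. Readout is ADP-Glo luminescence.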
TDP1 block – TDP1 (human) enzyme inhibition; 0.28% of 350,000 active; Potency, µM (highest dose often 130 µM), hits mostly inhibitors; recombinant TDP1, AlphaScreen DNA substrate cleavage; also: nearly all actives have a fitted effect of over 40% in size
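E. coli-derived human Tdp1, 1 nM final. Cpd preinc 15 min RT; substrate 15 nM final, 5 min RT; AS bead mix 10 ug/ml final, 10 min RT. Signal loss = tyrosine-FITC cleavage. No-enzyme wells = max signal.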
FEN1 inh – blocks human flap endonuclease 1; P39748; Recombinant FEN1 flap cleavage, fluorescence, 15 min; Potency, µM (doses to about 114 µM), actives largely listed as inhibitors; 0.35% of 390,000 active; AID 588795; also: nearly all actives have a fitted effect of over 65% in size
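FEN1 at 10 nM preincubated with compounds 15 min at room temperature, then flap DNA substrate added at 50 nM final. Signal read at 0 and 15 min; concentration-response fitted with four-parameter Hill equation.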
A number is an active result; n = inactive; u = inconclusive; x = not tested or not shown; [ ] = dose if it differs, or a comment. Compounds with a hit are over-represented: about 1.5% of the library has one in this group of screens. Unless noted, calls follow the shape of the dose curve; as a rule, active = well fitted curve in the direction sought with a large enough effect; inconclusive = small, poorly fitted or top-dose-only effect, or another doubt; inactive = no such curve, though single readings can be large; an effect the other way counts as inactive or inconclusive.

SMILES	WRN inhibitor	Tb PFK block	Tb PGK inh	PI5P4Ka inh	TDP1 block	FEN1 inh
CCn1c(CSc2nccn2C)nc2cc(C(=O)O)ccc21	79µM	n	n	n	n	n
CC1=NN(c2cccc(C(=O)O)c2)C(=O)/C1=C\C=C/c1ccccc1	u	n	n	n	n	79.4µM
CCC(C)N=C1Sc2nc3ccc(C)cc3cc2CN1CCOC (centres undefined)	n	n	n	-53	n	n
O=C1CSC(=S)N1N=Cc1ccc(Cl)s1	20µM	x	n	-55	x	n
Nc1nc(Nc2ccccc2)nc(NC2CCCCC2)c1[N+](=O)[O-]	79µM	n	n	n	x	n
Cc1ccc(-c2nc3ccccc3s2)cc1NC(=S)NC(=O)/C=C/c1ccco1	u	n	n	n	n	n
CC1CCN(C(=O)Nc2ccc3nc(-c4ccco4)c(-c4ccco4)nc3c2)CC1	x	x	x	x	x	16µM
O=C(C[n+]1cccc2cc(Cl)ccc21)c1ccc(Br)cc1	x	x	x	x	x	n
Cc1ccc2nccc(/C=C/c3ccc(N(C)C)cc3)c2c1	x	x	x	x	x	n
COc1cc(/C=N/Nc2nc3ccccc3s2)cc([N+](=O)[O-])c1O	u	n	u	-51	u	45µM
CCOC(=O)c1ccc(NC(=O)Cn2ncc(Cl)c(Cl)c2=O)cc1	n	n	n	-72	n	n
COc1ccc(-c2nnc(SCC#CCO)o2)cc1OC	n	n	n	-56	n	n
O=C1CSC(=S)N1/N=C/c1ccc(O)c(O)c1O	10µM	u	u	-95	u	2.8µM
O=C1CCC[C@@H](C2=CCCCC2=O)C1	x	x	x	x	n[21 µM]	x
O=C(O)c1ccc(Nc2nc(-c3cc4ccccc4oc3=O)cs2)cc1O	u	n	u	-79	79µM	u
CCc1cccc2c1NC(=O)[C@]21[C@@H]2C(=O)N(Cc3ccccc3)C(=O)[C@@H]2[C@@H]2CCCN21	n	n	n	-52	n	n
COc1ccc(-n2c(-c3ccc(Cl)cc3Cl)n[nH]c2=S)c(OC)c1	79µM	n	n	-64	x	n
CC[n+]1ccccc1/C=C1\Sc2ccc(C)cc2N1C	n	n	n	n	x	n
CCc1ccc(C(=O)c2cn(CC(=O)Nc3ccc(OC)cc3)c3cc4c(cc3c2=O)OCO4)cc1	x	x	n	x	n	n
Cc1ccc(/C=C(\CCC(=O)O)c2nc3ccccc3s2)cc1[N+](=O)[O-]	n	n	n	n	n	n
CN(C)c1ccc(C=O)cc1[N+](=O)[O-]	x	x	x	x	x	n
CCCCC/C=C\C/C=C\CCCCCCCC(=O)O	x	x	x	x	n	x
O=C(NCc1ccncc1)c1ccc2nc([C@@H]3O[C@H](CO)[C@H](O)[C@H](O)[C@H]3O)[nH]c2c1	n	x	x	n	x	x
O=C(Nc1ccc(F)c(F)c1)c1cnn2c1NC(=C1CC1)C=C2C(F)F	x	x	x	x	x	n
CSc1nc(N(CCO)CCO)c2sc3nc(-c4ccco4)c4c(c3c2n1)CCC4	13µM	u	u	-89	n	u
SMILES	WRN inhibitor	Tb PFK block	Tb PGK inh	PI5P4Ka inh	TDP1 block	FEN1 inh
O=C(/C=C/c1ccco1)Nc1nc(-c2ccccn2)cs1	u	n	n	-93	n	18µM
Cc1cc2nc3ccc(=[N+](C)C)cc-3sc2cc1N	x	n	n	n	u	22µM
Cc1csc(=O)n1CC(=O)OCc1nnc(-c2ccc([N+](=O)[O-])cc2)o1	n	n	n	n	n	n
Cc1ccc(NS(=O)(=O)c2ccc3c(c2)C(Cl)(Cl)C(=O)N3)cc1C	x	x	x	x	n	x
Cc1cc(C(=O)O)ccc1-c1ccc(CO)o1	n	n	n	n	n	n
Cc1sc2cc3c(c(C(=O)c4ccccc4)[n+]2c1C)-c1cccc2cccc-3c12	n[11.6 µM]	n	n	n	n	40µM
Fc1ccccc1Nc1n[nH]c(=S)s1	n	n	n	-74	n	n
Cn1cc(P(=O)(c2ccccc2)c2ccccc2)c2ccccc21	x	x	x	x	n	x
COc1ccccc1NC(=O)c1cccc(S(=O)(=O)N2CCOCC2)c1	n	n	n	n	n	n
Nc1nc(N)c2snnc2n1	x	x	x	x	x	n

High-throughput results (PubChem BioAssay)
